This passage reports inhibition results from PubChem BioAssay AID2315 (National Center for Advancing Translational Sciences (NCATS), 2010).

Hit rate of the full screen: of about 290,000 compounds, about 27,000 (9.3%) were called active. The list comes from a sample in which actives are over-represented; it also holds similar structures and randomly drawn compounds. Values without a mark were called inactive. Rule as the data show it: active = inhibition mostly above about 28% (no sharp cut-off); inactive = mostly below about 43%.

The assay can be described thus: A qHTS for Small Molecule Inhibitors of Shiga Toxin. Also: 0% is about no effect. As to conditions: Vero cells, Shiga toxin protein synthesis inhibition reporter; at 38.7 µM, stronger effect = higher value. In general terms: qHTS replaces the single test concentration by a dilution series.
On to `Cc1cccc(NC(=O)CCn2c(=O)oc3ccccc32)c1`, for which the inhibition was 63.6%.

Take `COc1ccc(C(=O)NC2CC2)cc1OC1CCN(C/C=C/c2ccccc2)CC1`: the inhibition is -9.42%.

Turning to `O=C(Nc1cccc(Cl)c1)c1cc(S(=O)(=O)N2CCCCC2)c[nH]1`, the inhibition is -7.57%.

For the compound `C=CCNC(=O)c1ccccc1SCc1c(C)noc1C`, the inhibition is -38.8%.

Turning to `CCCc1cc(C(=O)Nc2ccc(Cl)cn2)cs1`, the inhibition is 57.6% (active).

Consider `COc1cc(Br)c(-c2sc(Nc3ccccc3)n[n+]2-c2ccccc2)cc1OC`, for which the inhibition is -9.06%.

Take `C=CCn1c(SCC(=O)NC)nnc1C12CC3CC(CC(C3)C1)C2`: the inhibition is 13.7%.

On to `COC(=O)c1ccc(CSc2nc3cc(Cl)ccc3o2)cc1`, for which the inhibition is -12.3%.

With `CC(C)Nc1nnc(SCC(=O)/C=C2\N(C)c3ccccc3C2(C)C)s1`, the inhibition is 13.3%.

In the case of `CC(=O)c1ccccc1OCc1ccc(C(=O)c2ccccc2)cc1`, the inhibition was 10.9%.

For the compound `COc1ccc(S(=O)(=O)Nc2ccc3c(c2)OCO3)cc1Cl`, the inhibition was -1.27% (active).

In the case of `O=C(c1ccc(F)cc1)N1CCCC(c2nc(-c3cccs3)no2)C1` (stereo not drawn), the inhibition was 16.4%.

Regarding `CCN(CC)S(=O)(=O)c1ccc(C(=O)N2CCN(C3=NS(=O)(=O)c4ccccc43)CC2)cc1`, the inhibition is 16.6%.

With `COc1ccc(NC(=O)CCN2CCCC2)c(OC)c1`, the inhibition is -1.84%.

In the case of `COc1ccccc1NC(=O)CCN1CCN(c2ccc(Cl)cc2)CC1`, the inhibition is -2.18%.

In the case of `COc1ccc(C(=O)NC2CCN(C(=S)NCCc3ccccc3)CC2)cc1`, the inhibition is 2.57%.

`Cc1cc(C(C)(C)C)n2nc(C)c(-c3ccccc3)c2n1`: the inhibition is -4.85%.

On to `COCCN1C(=O)C(=O)/C(=C(/O)c2ccc(S(=O)(=O)N3CCOCC3)cc2)C1c1ccc(O)c(OC)c1` (stereo not drawn), for which the inhibition is 2.24%.

For the compound `CC(C)(C)NS(=O)(=O)c1ccc(NC(=O)C2CCCO2)cc1` (stereo not drawn), the inhibition was -21.4%.

Turning to `O=C(NC(=O)c1cc(OCC(F)(F)F)ccc1OCC(F)(F)F)Nc1ccccc1`, the inhibition was 27.7%.

As for `N#C/C(=C/c1ccc(Cl)cc1)NC(=O)c1ccccc1`, the inhibition was 69.2% (active).

`C=CCn1c(SCC(N)=O)nnc1-c1cc2c(s1)CCC(CC)C2` (stereo not drawn): the inhibition was 76.9% (active).

As for `CSCCC(NS(=O)(=O)c1ccccc1F)C(=O)N1CC=C(c2ccccc2)CC1` (stereo not drawn), the inhibition was -9.3%.

As to `CCOc1ccc(Br)cc1S(=O)(=O)Nc1ccc(C(=O)OC(C)C(=O)N(C)c2ccccc2)cc1` (stereo not drawn), the inhibition is -0.904%.

With `CCOc1ccc(C(=O)NC(=S)Nc2ccc(NC(=O)C(C)C)cc2)cc1[N+](=O)[O-]`, the inhibition was -4.8%.

For `COc1ccccc1NC(=O)CSc1nnc(CNC(=O)c2ccccc2F)o1`, the inhibition was 15.5%.

Consider `O=C(O)c1ccccc1-c1ccccc1C(=O)NCCc1ccccc1`, for which the inhibition was 23.5%.

As to `COc1cc(C(=O)NCC2(c3ccccc3)CCCC2)ccc1OC(C)C`, the inhibition is 4.68%.

As for `COc1ccc(C)cc1N(CC(=O)NC(C)c1ccccc1)S(C)(=O)=O` (stereo not drawn), the inhibition was -6.92%.

On to `O=C(Nc1nc2cc3c(cc2s1)OCCO3)c1cccc(S(=O)(=O)N2CCOCC2)c1`, for which the inhibition was 53.6%.

For the compound `CC(=O)Nc1ccc(N2C(=O)C3C4C=CC(CC4)C3C2=O)cc1` (stereo not drawn), the inhibition is 11.7%.

Regarding `CNc1nc(Nc2ccc(C)c(Cl)c2)nc(N)c1[N+](=O)[O-]`, the inhibition was 68.3% (active).

With `COc1cccc(C(O)Cc2nc3ccccc3n2C)c1OC` (stereo not drawn), the inhibition is 10.7%.

Regarding `NC(=S)N/N=C/c1coc2cc(Cl)ccc2c1=O`, the inhibition was 5.66%.

In the case of `CCOC(=O)CSc1nc(N2CCOCC2)c2c(c1C#N)CC(C(C)C)OC2` (stereo not drawn), the inhibition is -7.43%.

For the compound `CC1CC(C)CN(C(=O)C2CC(=O)N(c3ccc(F)cc3)C2)C1` (stereo not drawn), the inhibition was -7.56%.

Turning to `c1csc(-c2nc(-c3ccncc3)no2)c1`, the inhibition is 58.2% (active).

As to `Cc1cc(C(=O)NCCCc2ccccc2)no1`, the inhibition is 35.8% (active).

Turning to `CC(=O)Nc1cc2ccc(OC(C)=O)cc2oc1=O`, the inhibition is -11.8%.

For `O=C(Nc1ccc2nccnc2c1)c1ccco1`, the inhibition is 98.5% (active).

For `CCN(C(=O)CSc1nnc2ccccn12)C1CCS(=O)(=O)C1` (stereo not drawn), the inhibition is -8.56%.

With `Cn1c(SCC(=O)c2cccs2)nnc1-c1ccco1`, the inhibition was 58.7% (active).

Consider `COc1ccc(-c2cc(C(=O)NCCCN3CCOCC3)no2)cc1`, for which the inhibition was 20%.

Consider `O=C(Oc1ccc2c(c1)CCC2)N1CCOCC1`, for which the inhibition is 97.3% (active).

Regarding `Cc1ccc(C(=O)NNC(=O)OC(C)(C)C)c(Cl)c1`, the inhibition was 90.5% (active).

As for `c1ccc(CN2CCC(N=C3NN=C(c4ccc5c(c4)OCCO5)CS3)CC2)cc1`, the inhibition is 116% (active).

On to `O=[N+]([O-])c1cccc(Nc2c3ccccc3nc3ccccc23)c1`, for which the inhibition was -12.3%.

`Cc1cc(NC(=O)CCC(=O)N(CC(=O)NCC2CCCO2)c2ccccc2)no1` (stereo not drawn): the inhibition is -9.61%.

For the compound `CCOC(=O)/C(C#N)=C/c1ccc(N2CCCCC2)cc1`, the inhibition is 111% (active).

For the compound `CC(=O)Nc1ccc(S(=O)(=O)Nc2cc(C)cn(Cc3ccc(C)cc3)c2=O)cc1`, the inhibition was 20.8%.

Consider `COc1ccc(C(=O)N[C@H](C(=O)NCc2ccccc2)C(C)C)cc1`, for which the inhibition was 2.84%.

As to `O=C1CN(C(=O)c2ccccc2F)C(c2ccc(F)cc2)c2cc(F)ccc2N1` (stereo not drawn), the inhibition is 18%.

For the compound `CC(NCCc1ccc(S(N)(=O)=O)cc1)C(=O)NCc1ccccc1` (stereo not drawn), the inhibition is 45.3%.

Turning to `Cc1cc(/C=C2/NC(=O)NC2=O)c(C)n1-c1cccnc1`, the inhibition was 44.4%.

Regarding `Cc1ccc(CN2CCCOCCS2(=O)=O)cc1`, the inhibition is -6.69%.

As to `COc1ccc2c(c1OC)C(=O)OC2c1c(O)nc(SC)n(-c2ccccc2)c1=O` (stereo not drawn), the inhibition was -8.28%.

As to `Cc1nc2nc(C)c(NS(=O)(=O)c3ccc(C(C)(C)C)cc3)c(=O)n2[nH]1`, the inhibition is -4.52%.

Take `Cn1c(SCC(=O)N2CCCC2)nnc1-c1ccc2c(c1)OCO2`: the inhibition is 38.6%.

For `CC(NS(=O)(=O)c1ccc(OCC(=O)N2CCCC2)cc1)c1ccccc1` (stereo not drawn), the inhibition is -8.81%.

Turning to `CCOc1ccc(NC(=S)N2CCCCCC2)cc1`, the inhibition is 29.7%.

As for `O=C(NC(=O)c1ccccc1)Nc1ccccc1O`, the inhibition is 105% (active).

Take `COCCN1C(=O)C(=O)/C(=C(/O)c2ccc(S(=O)(=O)N3CCOCC3)cc2)C1c1ccc(OC)c(OC)c1` (stereo not drawn): the inhibition was -8.01%.

For `Cc1noc(C)c1/C=N/Nc1ccc2ccccc2n1`, the inhibition was 64.2% (active).

On to `CC(C)c1cc(C(=O)N/N=C/c2ccoc2)c(O)c(C(C)C)c1`, for which the inhibition is 4.23%.

Consider `O=C1Nc2ccccc2/C1=C/c1ccnc2ccccc12`, for which the inhibition is 19.4%.

`O=C(CSc1nc(Nc2ccccc2)nc(N2CCOCC2)n1)Nc1cc(Cl)ccc1O`: the inhibition is -4.02%.

Consider `COc1ccc(CCNc2nc(C)cc(C)n2)cc1OC`, for which the inhibition was 23.6%.

Consider `COc1cccc(CNC(=O)c2nnn(CC(=O)Nc3cc(C)ccc3C)c2N)c1`, for which the inhibition is -3.78%.

With `O=C(O)/C=C/c1ccc2c(c1)OCCO2`, the inhibition was -2.74%.

As for `Cc1ccc(OC(=O)c2c(C)nn(-c3ccccc3)c2C)cc1`, the inhibition was 66.5% (active).

Regarding `COC(=O)c1c(NC(=O)c2cccs2)sc2c1CCCC2`, the inhibition was 35.1%.

Turning to `CC(=O)Nc1cccc(-c2cnc3ccccc3n2)c1`, the inhibition is 116%.

In the case of `O=C(CNC(=O)c1ccc(Br)o1)Nc1ccccc1`, the inhibition was -4.27%.

`S=c1[nH]nc(Nc2ccccc2)s1`: the inhibition was -13.5%.

For `CCOC(=O)c1csc(NC(=O)Nc2cccc(OC)c2)n1`, the inhibition was -3.25%.

On to `CCN(CC)c1ccc(C(=O)OCC(=O)c2ccco2)cc1`, for which the inhibition is 46.8%.

For `Cc1ccc(C(=O)NCC(=O)NCc2cc(=O)n(C)c(=O)n2C)cc1`, the inhibition was -10.2%.

In the case of `COCC1CCN(C(=O)CCc2nnc(C3(c4ccc(Cl)cc4)CCC3)o2)C1` (stereo not drawn), the inhibition was 59.4% (active).

As for `CC(=O)c1cc(C#N)c(N2CC(C)OC(C)C2)nc1C` (stereo not drawn), the inhibition is -8.18%.

`COc1cccc(/C=C2\Sc3ccc(C(=O)NCC4CCCO4)cc3N(C)C2=O)c1` (stereo not drawn): the inhibition was 11.4%.

As for `COc1ccc(CC(=O)N/N=C(\C)c2ccccn2)cc1`, the inhibition was -0.965%.

As for `COc1ccc(/C=C2\SC(=S)N(CCC(=O)Nc3cccc(C(=O)O)c3)C2=O)cc1OC`, the inhibition is 2.9%.

Consider `Cc1ccc(Oc2cc(NC(=O)CCCn3nc(C)c([N+](=O)[O-])c3C)cc([N+](=O)[O-])c2)cc1`, for which the inhibition was 9.13%.

`COc1ccc(OC)c(S(=O)(=O)N(C)CC(=O)N2CCN(c3ccccc3)CC2)c1`: the inhibition was -6.69%.

In the case of `Cc1ccc(CN(CC(=O)NCC2CCCO2)S(=O)(=O)c2ccc(C)cc2)cc1` (stereo not drawn), the inhibition is -7.48%.

Regarding `Cc1cc(Cl)c(S(=O)(=O)N(C)C)cc1OCC(N)=O`, the inhibition is 9.4%.

On to `O=C(COc1ccc(Cl)cc1)Nc1ccc2c(c1)OCO2`, for which the inhibition is 71.8% (active).

Consider `Cc1ccc2c(N)c(C(=O)c3ccccc3)sc2n1`, for which the inhibition is 87.1% (active).

As for `Cc1ccc(S(=O)(=O)c2c[nH]c3ccc(Cl)cc3c2=O)cc1`, the inhibition is -4.43%.

Consider `O=C(c1cc(COc2c(F)cccc2F)on1)N1CCSCC1`, for which the inhibition was 100% (active).

For `COc1ccc(C2=NN(c3ccccc3)C(c3cccs3)C2)cc1` (stereo not drawn), the inhibition is 3.11%.

Consider `CC(CN1CCOCC1)OC(=O)c1ccc(Cl)cc1Cl` (stereo not drawn), for which the inhibition is 38.1%.

With `O=C1C(=O)N(CCN2CCOCC2)C(c2cccc(Cl)c2)/C1=C(/O)c1ccc2c(c1)OCO2` (stereo not drawn), the inhibition is -5.97%.

Broadly, the inhibition is the change of the read-out against control, counted positive when it falls.
